# The panel holds about 79,000 compounds, 15% with a hit somewhere; the sample as a whole holds those more often. Unmarked numbers belong to inactive results. Rule as the data show it: active = growth inhibition above about 70%; inactive = the rest.
# Test: NCI Yeast Anticancer Drug Screen. Data for the mlh1 rad18 strain (AID 175)
# Details: S. cerevisiae mlh1 rad18 strain growth inhibition; at 50.0 µM; hits give high values
# Outline: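 A repair-deficient yeast strain is exposed to test compound, and growth is scored relative to vehicle-treated controls.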
row,SMILES,growth inhibition [%]
1,CCN(CC)C1=C(C)S(=O)(=O)C1c1ccc(C)cc1 (stereo not given),-2.15
2,CN(C)c1ccc(C=Nc2cc(Cl)ccc2O)cc1,52.9
3,Oc1ccc(C=NCCN=Cc2ccc(O)cc2)cc1,12.1
4,CCCOC(=O)c1ccnc(C(=O)OCCC)c1,-13.6
5,CCn1c2ccc(C=O)cc2c2cc([N+](=O)[O-])ccc21,15.1
6,c1ccc(C(N=NC(c2ccccc2)c2ccccc2)c2ccccc2)cc1,16.8
7,CC1(C)C(=O)/C=C\C(=O)C(C)(C)C(=O)/C=C\C(=O)C(C)(C)C2=CC=C(O2)C(C)(C)C(=O)/C=C\C1=O,14.4
8,CNC1C(=O)C(C)C(O)(C(CC(C)C(O)/C=C/C=C/CNC(=O)C(C)(C)C(O)\C(C)=C/C=C\C=C\Cc2cnc(C)o2)OC)C12C(=O)OC2COC (stereo not given) (tested in a mixture with another compound),6.35
9,C=CCNC(=O)C(=O)NCC=C,2.1
10,O=C(Nc1ccccc1Cl)Nc1ccccc1Br,-17.3
11,CS(=O)(=O)Oc1ncc(Cl)cc1Cl,-8.1
12,O=[N+]([O-])c1ccc(OCCCCCBr)c(Cl)c1,54.7
13,COc1ccc(N/N=C2\CCOc3ccc(C)cc3C2=O)cc1,46.7
14,Cc1ccc(S(=O)(=O)Oc2nc3nc4ccccc4nc3nc2OS(=O)(=O)c2ccc(C)cc2)cc1,-3.95
15,COc1ccn(C2OCCC(OC(C)=O)C2O)c(=O)n1 (stereo not given),11.7

# Source: PubChem BioAssay (NCI)
